# In the library only some 3.3% were active in any assay of this set; here they are far more common.
# AmpC no deterg = AmpC beta-lactamase inhibition without detergent; AmpC nitrocefin hydrolysis, absorbance 480 nm, 0.0001% Triton; Potency, µM (highest dose often 57.1 µM), for the others: at the highest dose activity change, negative = inhibition, hits mostly inhibitors; 330,000 compounds, 0.52% hits; AID 485341;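 note: plate controls were no compound for no effect and no enzyme for full effect; nearly all actives have a fitted effect of over 20% in size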
# Target sequence (P00811 whole entry, looked up): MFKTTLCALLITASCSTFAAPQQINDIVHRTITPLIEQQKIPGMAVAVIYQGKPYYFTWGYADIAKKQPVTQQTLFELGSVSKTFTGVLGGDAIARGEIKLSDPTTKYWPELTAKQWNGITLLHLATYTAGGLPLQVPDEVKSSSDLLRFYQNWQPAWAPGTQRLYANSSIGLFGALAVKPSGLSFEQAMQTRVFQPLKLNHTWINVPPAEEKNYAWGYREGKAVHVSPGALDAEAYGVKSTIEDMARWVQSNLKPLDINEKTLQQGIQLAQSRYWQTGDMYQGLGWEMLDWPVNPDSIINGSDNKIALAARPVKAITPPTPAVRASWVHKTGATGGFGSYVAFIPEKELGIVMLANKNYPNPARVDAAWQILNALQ
#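 AmpC (5.3 nM in the dispensed reagent) in 20 mM phosphate pH 7.0 with 0.01% (detergent screen) or 0.0001% Triton X-100 was preincubated with compounds for 15 min at room temperature. Nitrocefin was then added from an 800 uM solution, and hydrolysis was followed at 480 nm.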
# AmpC inh detg = inhibitors of E. coli AmpC beta-lactamase with detergent; 370,000 compounds, 0.041% hits; AID 485294; Potency, µM (highest dose often 114 µM), for the others: at the highest dose activity change, negative = inhibition, most hits filed as inhibitors; AmpC hydrolysis of nitrocefin, absorbance 480 nm, 0.01% Triton; P00811;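 note: 0% = no-compound wells and -100% = no-enzyme wells; nearly all actives have a fitted effect of over 25% in size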
#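 20 mM phosphate pH 7.0 + 0.01% (detergent screen) or 0.0001% Triton X-100; 5.3 nM AmpC reagent; cpd preinc 15 min RT; nitrocefin (800 uM stock) to start; A480 q20 s × 4 min; Activity was normalised to no-enzyme and no-compound control wells.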
# Sm TGR block = S. mansoni TGR enzyme inhibition | 360,000 compounds, 3% hits | purified TGR, DTNB reduction, TNB absorbance 405 nm | Potency, µM (titrated, usually from 114 µM), inactives show top-dose activity change, negative = inhibition, usual class: inhibitors; note: nearly all actives have a fitted effect of over 60% in size
#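 Kinetic colorimetric format: TGR-catalysed, NADPH-driven DTNB reduction monitored via TNB absorbance. Enzyme dispensed at 20 nM; compound exposure 15 min at room temperature before reaction start.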
# * hit, by the source's call; ? = inconclusive; · = no result shown; [ ] = dose if it differs, or a comment. Calls come from the whole dose curve; as a rule, active = well fitted curve in the direction sought with a large enough effect; inconclusive = small, poorly fitted or top-dose-only effect, or another doubt; inactive = no such curve, though single readings can be large; an effect the other way counts as inactive or inconclusive. Unless noted, % is set by controls: 0 for no effect and ±100 for the full control effect; potency is the fitted concentration of half-maximal effect.
SMILES,AmpC no deterg,AmpC inh detg,Sm TGR block
O=C(COC(=O)c1ccc2c(c1)OCO2)Nc1ccccc1,-29%,3%,4%
COc1ccc2c(C(=O)CN3CCSCC3)c[nH]c2c1,-5%,11%,-23%
CNC(=O)COc1ccc(Nc2nnc(-c3ccc(C)c(S(N)(=O)=O)c3)c3ccccc23)cc1,54%,-6%,0%
CC(=O)N1CCc2cc(C(=O)CN3CCN(c4cccc(Cl)c4)CC3)ccc21,16%,?,25µM*
CC1(C)CC(=O)C(N=Nc2ccc(C(F)(F)F)cc2[N+](=O)[O-])=C(O)C1,23%,-5%,4µM*
COc1ccc2[nH]cc(CCNC(=O)COc3cc(C)cc4oc(=O)cc(C)c34)c2c1,27%,-8%,-13%
Cc1ccc(-c2noc(-c3nnn(CC(=O)Nc4ccc(C)c(Cl)c4)c3N)n2)cc1,·,2%,-4%
COc1ccc2c(C(=O)CN(C)C3CCCCC3)c[nH]c2c1,-19%,-11%,35µM*
Cc1ccc(C)c(NC(=O)CSc2nnc(CSc3nc(C)cc(C)n3)n2Cc2ccco2)c1,60%,-8%,-66%
COc1ccc(S(=O)(=O)N(C)CC(=O)NCCC2=CCCCC2)cc1C,64%,?,-4%
N/C(COc1ccccc1)=N\NS(=O)(=O)c1ccccc1,0.16µM*,1%,2%
O=c1[nH]c2cc3c(cc2cc1CN(Cc1ccccc1)Cc1nnnn1Cc1ccco1)OCCO3,-25%,-13%,8.9µM*
Cc1ccc(NC(=S)N(C)N)cc1Cl,-13%,6%,·
COc1cc(CN2CCN(S(=O)(=O)c3ccc(NC(C)=O)cc3)CC2)cc(OC)c1O,21%,-18%,?
Cc1ccc(/C=C2\C(=O)NC(=O)N(CCc3ccc(F)cc3)C2=O)o1,-43%,-10%,11µM*
Cn1c(-c2nonc2N)nc2ccccc21,-6%,1%,9%
O=C(NCC1(c2ccccc2)CCOCC1)c1cccs1,-4%,4%,1%
CCCCn1c(SCC(=O)N2CCCCC2)nc2cc(S(N)(=O)=O)ccc21,18%,-10%,20%[11.4 µM]
COc1ccc(/C=N/NC(=O)CCOc2ccccc2C)cc1OC,-1%,-15%,0%
CC(=O)N1c2ccc(S(=O)(=O)NCCC(=O)Nc3cccc(Cl)c3)cc2CC1C (stereo not given),-6%,3%,-6%
Cc1c(C(=O)NC(=S)Nc2ccc(NC(=O)c3cccs3)cc2)oc2ccccc12,18µM*,?,0.63µM*
C/C(=N/NC(=O)CNC(=O)c1cccnc1)c1cccc([N+](=O)[O-])c1,-12%,-6%,0%
Cc1cc(C)c(NC(=O)CS)c(Cl)c1,-22%,-1%,?
COc1ccc(C[C@H]2CN3C(=NC[C@@H]3Cc3ccc(O)cc3)N2C[C@H](C)NC(=O)c2ccc(C)c(Br)c2)cc1,-15%,10%,40µM*
COC(=O)[C@@H]1C[C@@H]2CC[C@@H](O)C[C@@H]2N1Cc1ccccc1OS(=O)(=O)c1ccc(C)cc1,72%,1%,28µM*
SMILES,AmpC no deterg,AmpC inh detg,Sm TGR block
Cc1cc2nc(-c3ccccc3)cc(=O)n2[nH]1,-29%,-9%,-13%
COc1cccc(N2CCN(C(=O)CCCn3c(=O)[nH]c4ccc(Br)cc4c3=O)CC2)c1,·,-4%,-3%
COc1ccccc1N1CCN(Cc2cc(C)c(C)cc2O)CC1,12%,-4%,-1%
CCN1C(=NCc2cc(OC)c(OC)c(OC)c2)N[C@@H](c2cccc(F)c2)C(C(=O)OC)=C1C,241%,-19%,-20%
COc1cc2cc(C)c(SCC(=O)N3CCN(C(=O)c4ccco4)CC3)nc2cc1OC,90%,?,18µM*
N#Cc1ccc(-c2ccco2)nc1SCc1ccccc1,-36%,-9%,?
O=C(NCCCN1CCCC1=O)C(=O)Nc1cccc(F)c1,-19%,-12%,4%
COc1ccc(N2CSC3=C(C#N)C(c4cccc(OC)c4OC)CC(=O)N3C2)cc1 (stereo not given),-46%,-11%,22µM*
O=C(Cn1ncc2c([nH]c3ccccc32)c1=O)Nc1cccc(C(F)(F)F)c1,·,12%,5%
COc1ccc(CC(=O)Nc2ccc(C#N)c(Cl)c2)cc1S(=O)(=O)N1CCOCC1,5%,-4%,13µM*

# Screens: PubChem BioAssay, National Center for Advancing Translational Sciences (NCATS)
